# High-throughput results (PubChem)
# An excerpt weighted towards active compounds, which were near 3.5% of everything screened.
# TEAD-YAP block – TEAD-YAP interaction inhibition, primary screen, TEAD-YAP interaction inhibitor project, luminescence, HEK-TIYL cells; AID 1259422, 2018; inhibition, % at 9.12 µM; TEAD-Gal4/YAP UAS-luciferase luminescence; 1.4% of 640,000 active; in the data active = inhibition above about 32%;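 also: 0% = median of test compound wells and 100% = reference inhibitor wells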
# GPR151 ag – activators of human GPR151, primary screen, cell-based, PathHunter beta-arrestin, luminescence; 1% of 650,000 active; PathHunter beta-arrestin GPR151 cells; G-protein coupled receptor 151 (Homo sapiens), Q8TDV0; activation, % at 11.2 µM; AID 1508602, 2020; in the data active = activation above about 4.9%;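 also: 0% = median of compound wells and 100% = cells with positive control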
# Target sequence (Q8TDV0 whole entry, looked up): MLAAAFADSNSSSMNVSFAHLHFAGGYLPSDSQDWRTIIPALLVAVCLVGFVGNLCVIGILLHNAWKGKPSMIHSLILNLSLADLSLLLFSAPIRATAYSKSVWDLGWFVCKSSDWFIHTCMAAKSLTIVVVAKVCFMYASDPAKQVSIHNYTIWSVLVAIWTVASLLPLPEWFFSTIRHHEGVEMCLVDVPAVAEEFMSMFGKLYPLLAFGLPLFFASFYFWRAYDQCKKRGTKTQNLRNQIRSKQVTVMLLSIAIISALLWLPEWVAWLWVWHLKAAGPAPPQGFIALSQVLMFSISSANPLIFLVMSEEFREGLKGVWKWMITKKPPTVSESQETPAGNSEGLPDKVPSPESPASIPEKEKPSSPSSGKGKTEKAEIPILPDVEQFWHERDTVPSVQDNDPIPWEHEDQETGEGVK
# MITF primary – MITF inhibitors, primary screen, biochemical, AlphaScreen, human | Microphthalmia-associated transcription factor (Homo sapiens), O75030 | AlphaScreen MITF homodimerization, bead proximity signal | inhibition, % at 2.6 µM | 0.91% of 650,000 active | AID 1259374, 2018; in the data active = inhibition above about 50%;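 also: 0% = vehicle wells with protein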
# FBW7 act – FBW7 E3 ligase activators, primary screen, biochemical, AlphaScreen, human; AlphaScreen FBW7–phospho-cyclin E peptide binding, activator screen; normalized activity (activation), % at 26.1 µM; 0.13% of 650,000 active; AID 1259310, 2017; in the data active = normalized activity above about 1.9%;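 also: purified mutant Fbw7 with reduced substrate affinity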
# Numbers without * were called inactive; / = no result shown.
SMILES,TEAD-YAP block,GPR151 ag,MITF primary,FBW7 act
CC(C)NC(=O)CSc1nnc(Cc2ccc3c(c2)OCO3)n1C1CCCCC1,6,0,8,0
COc1ccc(-c2nsc3c(N4CCN(C)CC4)ncnc23)cc1,38*,0,-8,0
CCC(Sc1nnc(-c2ccccc2)n1N)C(=O)O (stereo not drawn),0,-1,3,0
COc1ccc(C(=O)/C=C/Nc2cc(C)ccn2)cc1,36*,-7,1,0
CN(CC(=O)Nc1ccc(Cl)cc1)C(=O)CCl,71*,0,-13,0
Clc1ccc(OCCN2CCOCC2)c(Br)c1,0,0,38,0
COc1ccc2c(c1)OCC(Cc1ccc(OC)c(OC)c1)C2=O (stereo not drawn),48*,1,-1,1
Nc1nnc(CCN2C(=O)S/C(=C\c3ccccc3)C2=O)s1,-61,0,5,0
O=C(COc1ccc(Cl)cc1)Nc1cccc(NC(=O)c2ccco2)c1,47*,-1,8,0
CCCCCCNC(=O)c1cccnc1SCc1cccc(F)c1,-7,1,3,0
Cc1cnc(-c2csc3ccccc23)nc1NCc1cccc(C(F)(F)F)c1,-25,0,-18,0
Cc1ccc(C2CC(=O)C=C(NCCc3ccccc3)C2)cc1 (stereo not drawn),-7,0,14,0
CCOC(=O)C1=C(C)NC2=C(C(=O)c3ccccc32)C1c1cc(OC)c(OC)c(OC)c1 (stereo not drawn),53*,0,6,0
Cc1ccc(NC(=O)c2ccccc2)s1,57*,-5,3,0
CCc1c(C(=O)N2CCN(c3cccc(OC)c3)CC2)[nH]c(C)c1C(C)=O,54*,0,8,0
Oc1ccccc1C1=NOC(O)(C(F)(F)F)C1 (stereo not drawn),5,0,15,0
COc1ccccc1-n1c(SCC(=O)Nc2nccs2)nc2c(c1=O)SCC2,-2,-1,27,0
CNC(=O)c1ccnc(Nc2cc(Nc3ccccc3C(=O)NC)c(C(F)(F)F)cn2)c1,85*,-1,1,0
CCCCOc1ccc(NC(=O)CC)cc1,-16,1,7,0
COCC(=O)n1nc(NCc2ccc(OC)cc2)nc1NCc1ccc(OC)cc1,4,3,-16,0
COc1ccccc1NC(=O)c1sc2ncn(CC(=O)Nc3ccc(C)c(Cl)c3)c(=O)c2c1C,2,-1,19,0
CCC1=C[C@H]2CN(C1)Cc1c([nH]c3ccccc13)[C@@](C(=O)OC)(c1cc3c(cc1OC)N(C)[C@H]1[C@@](O)(C(=O)OC)[C@H](OC(C)=O)[C@]4(CC)C=CCN5CC[C@]31[C@@H]54)C2,56*,2,33,0
O=C(CN1CCCC1)Nc1ccccc1N1CCOCC1,0,-1,34,0
Nc1ccc(O)c(-c2nc3cc(N)ccc3o2)c1,-24,-6,6,0
O=C1N[C@@H](CO)C(=O)N2C[C@@H](NCc3cccc(Cl)c3)C[C@@H]12,0,0,-7,0
SMILES,TEAD-YAP block,GPR151 ag,MITF primary,FBW7 act
COc1ccc(CNC(=O)c2ccc3c(c2)CC(c2nc4ccc(-c5ccnc(N)n5)cc4[nH]2)CO3)cc1 (stereo not drawn),12,1,-2,7.5*
CCOC(=O)c1sc2ncn(Cc3ccc(Cl)cc3)c(=O)c2c1C,8,1,9,0
CSc1cccc(-n2cccc2)c1C#N,2,-1,24,0
CCN(CC)c1ccc(N=Nc2ncn[nH]2)cc1,44*,-1,36,-2
CCOC(=O)c1ccc2c(c1)[C@@H]1C=CC[C@@H]1[C@H](C(=O)OCC)N2,-2,0,10,0
COc1ccc(CN2C(=O)C(=O)c3cc(Br)ccc32)cc1,64*,1,2,0
CC(C)(C)NS(=O)(=O)c1cc(Br)cnc1N,-3,0,-7,0
CCCNc1nc(Nc2cnccn2)nc2c1ncn2C(C)C,46*,3,5,0
Cc1ccc(-c2csc(NC(=O)c3ccccc3C(=O)O)n2)cc1,-6,0,7,0
Oc1ccccc1C(Nc1nccs1)c1ccc2cccnc2c1O (stereo not drawn),24,2,41,-2
Cc1ccccc1Cn1cnc2sc3c(c2c1=O)CCCC3,51*,0,3,0
COC(=O)c1ccc(N/C=C2/CCc3ccccc3C2=O)cc1,68*,-6,23,0
C=CCNCCCOc1ccc(C)cc1[N+](=O)[O-],-1,-4,44,0
Cc1ccc2nc(NC(=S)NC(=O)c3ccco3)sc2c1,-71,0,4,0
O=[N+]([O-])c1ccc(CN2CCCCCC2)s1,9,-1,4,0
O=C(CCC(=O)Nc1ccccc1F)Nc1ccccc1F,1,0,-6,0
Cc1ccc(OCCc2c(C)n[nH]c2C)cc1C,6,0,-1,0
O=C(CNc1ccc2ccccc2c1)N/N=C/c1ccc(O)cc1O,40*,2,-4,0
Cc1cc(NC(=O)CSc2nc3ccccc3c(=O)n2CCCC(=O)N2CCCC2)n[nH]1,54*,-1,5,0
Cc1cc(C)n(-c2cc(N3CCCC3)ccc2[N+](=O)[O-])n1,-4,0,-9,0
COc1cccc2sc(Nc3nc(-c4ccccn4)cs3)nc12,63*,0,-3,-2
Oc1cccc(/C=C/c2ccc3cccc(O)c3n2)c1,47*,-4,6,0
CC(=O)c1cccc(NC(=O)N2Cc3ccccc3CC2S(C)(=O)=O)c1 (stereo not drawn),4,2,9,0
O=[N+]([O-])c1ccc(NC(c2ccco2)c2ccc3cccnc3c2O)cc1 (stereo not drawn),70*,1,58*,-2
COc1cccc(N2CCN(C(=O)CNS(=O)(=O)c3cccs3)CC2)c1,-6,0,6,0
O=C(Nc1ccc(N2CCN(C(=O)c3ccco3)CC2)cc1)c1cccc2ccccc12,55*,0,9,0
COc1ccc(OC)c(/C=C2/N=C(c3cccc([N+](=O)[O-])c3)OC2=O)c1,3,1,15,1.9*
